This passage reports growth sensitivity score results from the supplement of paper PMC3414501.

Counter-ions that a name gives are not always drawn. Values without a mark were called inactive. Cut-off read from the data, not from the text of the source: active = 2 or more and inactive = the rest.

For the test, the system named is S. cerevisiae BY4741 (wild-type), vegetative growth in YPD. Briefly: growth sensitivity score (doubling time z-score vs DMSO controls); higher = slower growth, strongly negative scores also mark growth inhibition (complete suppression), active = hit call of the paper. The method, boiled down:
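Saccharomyces cerevisiae strains BY4741 and AD1-9 were seeded in rich medium in microtiter plates at an OD600 of 0.065. Compounds were added at a 1:100 dilution of DMSO stock. Optical density was read every 15 min for 24 hours on a Tecan GENios reader. Average doubling time was the time taken to reach a set generation point divided by generation number, and the growth sensitivity score was (compound mean − DMSO-control mean)/DMSO-control SD, using eight DMSO controls per experiment.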
On to `c1cnc(N2CCN(Cc3ccc4c(c3)OCO4)CC2)nc1` [Piribedil] (stock concentration (mM, diluted 1:100): 9.7), for which the growth sensitivity score is 1.65. Then `C[C@]12CCC(=O)C=C1CC[C@@H]1[C@@H]2CC[C@@]2(C)[C@H]1CC[C@]2(O)C(=O)CO` [Cortodoxone] (stock concentration (mM, diluted 1:100): 10), with -0.69; and `CC[C@H]1OC(=O)[C@H](C)C(=O)[C@H](C)[C@@H](O[C@@H]2O[C@H](C)C[C@H](N(C)C)[C@H]2O)[C@](C)(OC)C[C@@H](C)C(=O)[C@H](C)[C@H]2N(CCCCn3cnc(-c4cccnc4)c3)C(=O)O[C@]12C` [Telithromycin] (stock concentration (mM, diluted 1:100): 10), with 0.09. Take `CC(=O)OCC(=O)NCCCOc1cccc(CN2CCCCC2)c1` [Roxatidine acetate hydrochloride] (stock concentration (mM, diluted 1:100): 9.1): the growth sensitivity score is -1.51. The result for `CCN1CC(CCN2CCOCC2)C(c2ccccc2)(c2ccccc2)C1=O` (stereo not given) [Doxapram hydrochloride] (stock concentration (mM, diluted 1:100): 10.4) reads -0.29.
